Measured values reported in PubChem BioAssay (Tox21).
Records with an inconclusive call do not appear. A number with no mark means an inactive call. Active and inactive are the calls of the source. Calls come from the whole dose curve.

experiment: qHTS assay for small molecule agonists of the p53 signaling pathway (AID 651631); settings: HCT-116 p53RE-bla reporter, beta-lactamase FRET ratio, 16 h; series mostly up to 73.3 µM; activation: at the top concentration; note: nearly all actives have a fitted effect of over 15% in size
Excerpt: U.S. Tox21 Program National Center for Advancing Translational Sciences [NCATS] NIH Chemical Genomics Center [NCGC] U.S. Environmental Protection Agency [EPA] National Institutes of Environmental Health Sciences [NIEHS] National Toxicology Program [NTP] U.S. Food and Drug Administration [FDA] Tox21 Assay Overview: p53, a tumor suppressor protein, is activated following cellular insult, including DNA damage and other cellular stresses. The activation of p53 regulates cell fate by inducing DNA repair, cell cycle arrest, apoptosis, or cellular senescence. The activation of p53, therefore, is a good indicator of DNA damage and other cellular stresses. The CellSensor p53RE-bla HCT-116 cell line (Invitrogen) contains a stably integrated beta-lactamase reporter gene under control of the p53 response elements. The activation of the reporter gene under culture conditions can be detected by fluorescence intensity. This cell line was used to screen the Tox21 compound library in a 1536-well plate format and to identify agonists that activate the p53 signaling pathway.
Tox21 Assay Protocol Summary: The p53RE-bla cells were dispensed at 4,000 cells/5 ul/well in 1536-well black wall/clear bottom plates using a Multidrop dispenser. After the assay plates were incubated at a 37 C/5% CO2 incubator for 5 hours, 23 nL of compounds dissolved in DMSO, positive controls or DMSO only was transferred to the assay plate by a pin tool. The plates were incubated at 37 C for 16 hours. After 1 uL of LiveBLAzerTM B/G FRET substrate was added using a Flying Reagent Dispenser, the plates were incubated at room temperature for 2 hours, and fluorescence intensity was measured by an Envision plate reader.
% is set by controls: 0 for no effect and ±100 for the full control effect; potency is the fitted concentration of half-maximal effect.

SMILES	activation	Potency
O=C1C[C@@H]2OCC=C3CN4CC[C@]56c7ccccc7N1[C@H]5[C@H]2[C@H]3C[C@H]46 (tested in a mixture with another compound)	-3.89%	
CCC1(c2ccccc2)C(=O)NC(=O)N(C)C1=O (stereo not given)	-2.06%	
COc1ccc(C)cc1N	2.33%	
CCCN1CCC[C@H](c2cccc(O)c2)C1	-3.48%	
CC(=O)OC1CN2CCC1CC2 (stereo not given)	-1.49%	
CCOC(=O)C(O)(c1ccc(Cl)cc1)c1ccc(Cl)cc1		27.6 µM (active)
O=[N+]([O-])c1cc(I)c(O)c(I)c1		5.31 µM (active)
CCC1C(C)=NN=C(c2ccc(OC)c(OC)c2)c2cc(OC)c(OC)cc21 (stereo not given)	-4.16%	
CC(N)Cc1ccc2c(c1)OCO2 (stereo not given)	5.11%	
Cc1ccc([N+](=O)[O-])c(C)c1	-0.882%	
CC(=O)OCC(=O)[C@H]1CC[C@H]2[C@@H]3CC[C@H]4C[C@H](O)CC[C@]4(C)[C@H]3C(=O)C[C@]12C	-3.47% [at 34.7 µM]	
O=C(Cl)c1cccc(C(=O)Cl)c1	1.79%	
Clc1ccc2c(c1)C(c1ccccc1)=NCc1nncn1-2	0.314%	
CCc1cccc(CC)c1N	0.649%	
CCN1C[C@]2(COC)[C@H](O)C[C@H](OC)[C@@]34[C@@H]5C[C@@]6(O)[C@H](OC(=O)c7ccccc7)[C@@H]5[C@@](OC(C)=O)([C@@H]([C@H](OC)[C@H]23)[C@@H]14)[C@@H](O)[C@@H]6OC	-1.6%	
Cc1ccccc1-n1c(C)nc2ccccc2c1=O		inactive
Nc1ccc(Cl)cc1Cl	1.12%	
COc1ccc(OC)c([C@@H](O)[C@H](C)N)c1	2.04%	
CNC(C)CC1CCCCC1 (stereo not given)	-2.05%	
CCC(=O)O[C@]1(c2ccccc2)CCN(C)C[C@H]1C	4.56%	

SMILES	activation	Potency
Cc1c(N)cccc1[N+](=O)[O-]	-3.42% [at 95.1 µM]	
CCNC1(c2cccs2)CCCCC1=O (stereo not given)	-1.38% [at 34.7 µM]	
CC(C)(O)[C@@H]1[C@H]2OC(=O)[C@@H]1[C@]1(O)C[C@H]3O[C@]34C(=O)O[C@H]2[C@]14C	-1.9%	
COc1cc([C@@H]2c3cc4c(cc3[C@H](O)[C@H]3COC(=O)[C@H]23)OCO4)cc(OC)c1OC	-2.31%	
CC(C)C[C@H]1C(=O)N2CCC[C@H]2[C@]2(O)O[C@](NC(=O)[C@@H]3C[C@@H]4c5cccc6[nH]cc(c56)C[C@H]4N(C)C3)(C(C)C)C(=O)N12	-2.89%	
C=CC(=O)OCCCCCCCC(C)C	-1.34%	
CC(CCl)OP(=O)(OC(C)CCl)OC(C)CCl (stereo not given)	-0.473%	
C[C@]12CCC(=O)C[C@@H]1CC[C@@H]1[C@@H]2CC[C@@]2(C)[C@H]1CC[C@]2(C)O	-3.3%	
CN[C@@H](C)Cc1ccccc1	-3.37%	
[H+].[H+].[Hg+2].[O-]B([O-])[O-].[c-]1ccccc1		1.33 µM (active)
Oc1ccc2c3c1O[C@H]1[C@@H](O)C=C[C@H]4[C@H](C2)NCC[C@@]341	-4.11%	
C#CC(C)(O)CC (stereo not given)	0.873%	
Cc1cccc([N+](=O)[O-])c1C	-1.83% [at 95.1 µM]	
CC1(C)C(C=C(Cl)Cl)C1C(=O)OCc1cccc(Oc2ccccc2)c1 (stereo not given)	-3.75%	
CC(=O)O[C@H]1CC[C@H]2[C@@H]3CCC4=CC(=O)CCC4=C3C=C[C@]12C	-3.13%	
CNC(=O)OCC[N+](C)(C)C	-3.29%	
[S]=[Sb](=[S])[S][Sb](=[S])=[S]	-2.78%	
COc1ccc2c3c1O[C@H]1[C@@H](O)C=C[C@H]4[C@@H](C2)NCC[C@@]341		inactive
CCc1cccc(C)c1N	3.17%	
O=C(O)/C=C/C(=O)O		inactive
